High-throughput results (PubChem BioAssay)
Compounds with a hit are over-represented: about 5.2% of the library has one in this group of screens.
esBAF inh – SWI/SNF esBAF complex inhibition; reporter increase, % at 12.5 µM; mouse ES cells, Bmi1-luciferase knock-in reporter, 24 h; 100% = twice the neutral-well signal; actives 2% (n = 350,000); AID 602393; in the data active = activation above about 40%;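 also: 0% = median of the plate's neutral control wells and 100% = double that signal; a rise in the Bmi1 reporter signal indicates esBAF inhibition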
Vif imaging – HIV Vif inhibition | HEK293T cells, Vif self-association by quenched fluorescence, imaging, 24 h | inhibition, % at 7.49 µM | actives 0.35% (n = 340,000); in the data active = inhibition above about 50%, passing the limit was not always enough
NadD block – inhibitors of Staphylococcus aureus NadD; purified NadD enzyme, colorimetric absorbance read-out; AID 602399; actives 0.78% (n = 360,000); inhibition, % at 20 µM; in the data active = inhibition above about 26%
SMARCA2 activ – SMARCA2 function activation, primary screen | MG213 cells, MMTV-luciferase reporter, dexamethasone, overnight | activation, % at 9.1 µM | actives 1% (n = 370,000); in the data active = activation above about 7.8%;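 also: 0% = vehicle wells and 100% = reference activator wells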
GRIN3A LBD mod – NR3A (human) ligand-binding domain modulation; actives 2.5% (n = 340,000); Tm shift relative to glycine control, % at 25 µM; NR3A LBD differential scanning fluorimetry, Tm shift; 0% = protein alone, 100% = glycine-bound protein; AID 1259313;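 active = melting temperature shift of at least 10% of the positive control shift, at one fixed dose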
SKN-1 block – blocks SKN-1 activity in C. elegans; actives 0.49% (n = 360,000); inhibition, % at 21.8 µM; C. elegans VP596 Pgst-4::GFP/RFP ratio, acrylamide-induced, 24 h; AID 624304;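 active = interference check ratio from 0.5 to 1.5 plus GFP to RFP signal ratio inhibition reaching or exceeding a fixed threshold, cut at about 30% in these data, passing the limit was not always enough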
The depositor's hits bear a star; / = no result shown.

SMILES	esBAF inh	Vif imaging	NadD block	SMARCA2 activ	GRIN3A LBD mod	SKN-1 block
O=[N+]([O-])c1ccc(C=CC=Cc2ccccc2)cc1	56*	-2	0	2	/	10
CCCc1c(C(=O)N/N=C/c2ccncc2)nnn1-c1nonc1N	-2	15	-3	-2	4	-6
CO[C@@H]1CN(C)C(=O)c2cc(NC(=O)C3CC3)ccc2OC[C@@H](C)N(C(=O)c2ccccc2F)C[C@H]1C	1	/	/	/	/	/
Clc1ccccc1-c1cc2nc(NCc3ccco3)ccn2n1	72*	-1	1	1	/	7
O=C(C[C@H]1C=C[C@@H](NC(=O)CN2CCOCC2)[C@@H](CO)O1)NCc1cccc(F)c1	-3	/	/	/	/	/
COc1ccccc1/C=C/C(=O)NCC(=O)N/N=C(/C)c1ccco1	-4	-12	0	-2	-2	8
O=C(C[C@H]1C[C@H]2c3cc(NC(=O)Nc4ccc(C(F)(F)F)cc4)ccc3O[C@H]2[C@H](CO)O1)NCc1ccc(Cl)cc1	2	/	/	/	/	/
N#CCC(=O)Nc1ccc(C(=O)OCC(=O)NC(=O)Nc2ccc3c(c2)OCCO3)cc1	61*	9	25	4	3	-10
COc1ccc(C(=O)Nc2ccc3c(c2)OC[C@@H](C)NC[C@H](C)[C@H](OC)CN(C)C3=O)cc1	-2	/	/	/	/	/
CO[C@@H]1CN(C)C(=O)c2ccc(NC(=O)C3CC3)cc2OC[C@H](C)N(C)C[C@H]1C	1	/	/	/	/	/
Cc1noc(C)c1S(=O)(=O)N(C)C[C@H]1Oc2ccc(NC(=O)Nc3ccc4c(c3)OCO4)cc2CC(=O)N([C@H](C)CO)C[C@H]1C	-2	/	/	/	/	/
COc1ccc(NC(=O)c2ccc(-c3ccc(OC)cc3)s2)cc1	/	-10	2	-5	22*	-5
COc1ccc(C(=O)Nc2nnc(SCC(=O)Nc3ccc(NC(C)=O)cc3)s2)c(OC)c1	37	-8	0	6	20*	6
COc1ccc(C2(C(=O)O)CCCC2)cc1	-5	1	-3	-2	11*	-11
Cc1ccccc1/C=N/N1CCN(c2ccccc2)CC1	23	6	-1	3	13*	14
C[C@@H]1CN([C@H](C)CO)C(=O)c2cccc(NC(=O)Nc3ccc4c(c3)OCO4)c2O[C@@H]1CN(C)CC1CCCCC1	-5	/	/	/	/	/
O=C(/C=C\Nc1ccccc1Br)c1ccc2c(c1)OCO2	/	6	-2	-2	36*	3
NC(=S)Nc1ccc2cn[nH]c2c1	/	8	0	-2	-2	-1
COc1ccc(C(=O)NCc2ccc(-c3nc4ccccc4s3)cc2)cc1	69*	1	-1	1	0	18
O=C(Nc1ccc(F)cc1)c1ccc2snnc2c1	45*	-11	-5	2	2	-1
Nc1c(-c2ccc(Cl)cc2)cnn1-c1cccc([N+](=O)[O-])c1	64*	-11	-2	2	-2	13
COc1cc(/C=N/NC(=S)NCc2ccco2)cc(OC)c1OC	/	1	-3	-1	58*	-1
COc1ccc(S(=O)(=O)N2CC(C(=O)O)Oc3ccc(Cl)cc32)cc1 (stereo unspecified)	-3	4	-3	-2	2	-13
O=C(Nc1ccccc1N1CCCCC1)c1ccc(-c2cccc(Cl)c2)o1	/	-10	2	2	-4	17
CCCc1cc(C(=O)N/N=C/c2cccn2C)cs1	54*	1	-2	3	0	23
SMILES	esBAF inh	Vif imaging	NadD block	SMARCA2 activ	GRIN3A LBD mod	SKN-1 block
CSc1ccccc1C(=O)NCCSc1ccccc1	24	-6	-12	2	0	3
CCOC(=O)C[C@H]1c2ccccc2S(=O)(=O)N1Cc1ccc(Cl)cc1	-13	-6	-6	-1	13*	23
Oc1ccccc1N=Nc1nc(-c2ccccc2)c(-c2ccccc2)[nH]1	-57	-7	35*	-3	-5	19
C[C@@H]1CN([C@H](C)CO)C(=O)c2cc(-c3ccc(C#N)cc3)cnc2O[C@@H]1CN(C)C(=O)Nc1ccc(F)cc1	-14	/	/	/	/	/
COc1ccc2cc(C(=O)NCc3ccccc3)[nH]c2c1	24	1	-9	3	0	-6
C[C@@H]1CCCCO[C@H](CN(C)C(=O)Cc2ccccc2)[C@@H](C)CN([C@@H](C)CO)C(=O)c2cc(NC(=O)C3CCCCC3)ccc2O1	-3	/	/	/	/	/
O=C(Nc1cccc(/C=C/c2nc3ccccc3c(=O)[nH]2)c1)c1ccccc1Cl	80*	-3	12	2	-4	7
C[C@@H]1CCCCO[C@@H](CN(C)C(=O)C2CCCCC2)[C@H](C)CN([C@@H](C)CO)C(=O)c2cc(NC(=O)c3ccncc3)ccc2O1	28	/	/	/	/	/
O=C(/C=C/Nc1cccc([N+](=O)[O-])c1)c1cccs1	73*	2	1	4	8	17
C[C@H](CO)N1C[C@H](C)[C@@H](CN(C)S(C)(=O)=O)Oc2ccc(NC(=O)CCCCCC(=O)Nc3ccccc3N)cc2CC1=O	1	/	/	/	/	/
COc1cc(/C=N/Nc2nc3ccccc3[nH]2)ccc1O	47*	-1	-1	1	15*	11
Cn1nnnc1Sc1ncnc2scc(-c3ccc(Cl)cc3)c12	-3	149*	2	-3	0	5
Cc1ccc(NC(=O)c2ccc(-n3cccn3)c([N+](=O)[O-])c2)cc1C	37	7	-2	5	13*	20
Cc1ccc(S(=O)(=O)NCCC(=O)Nc2ccc(Cl)c(Cl)c2)cc1	/	15	-6	1	10*	13
CCCN(C)C[C@H]1OCc2cnnn2CCCC(=O)N([C@@H](C)CO)C[C@H]1C	-1	/	/	/	/	/
CC(C)NC(=O)c1ccc2c3n(nc2c1)-c1ccc(Cl)cc1CO3	75*	/	-1	4	3	-7
C[C@@H]1CCCCO[C@H](CN(C)CC2CC2)[C@H](C)CN([C@@H](C)CO)C(=O)c2cc(NC(=O)Nc3ccc4c(c3)OCO4)ccc2O1	2	/	/	/	/	/
O=C(Nc1ccc(NC(=O)c2cccs2)c(Cl)c1)c1cccs1	/	-22	-9	0	13*	7
O=C(CCC1CCCC1)Nc1ccon1	3	4	-3	-2	2	0
CCN(CC)Cc1c(C(=O)N/N=C/c2cccs2)nnn1-c1nonc1N	-9	3	-4	0	7	-13
Cc1noc(C)c1NC(=O)N(C)C[C@H]1OCCCC[C@@H](C)Oc2ccc(NC(=O)NC3CCCCC3)cc2C(=O)N([C@@H](C)CO)C[C@H]1C	-2	/	/	/	/	/
COCCCN(C(C)=O)c1nc(-c2ccccc2)cs1	46*	11	-3	4	-3	12
CC1=CC(C)(C)N(C(=O)CN2C(=O)c3ccccc3C2=O)c2ccccc21	0	-1	-5	-4	12*	4
COc1ccc2cc(C(=O)Nc3ccc(Cl)cc3)sc(=O)c2c1OC	/	-14	-3	-7	22*	16
Oc1ccccc1-c1cc(-c2ccccc2Cl)[nH]n1	6	-5	-4	3	9	6
CC(=O)Nc1ccc(Nc2nc(-c3cc4ccccc4oc3=O)cs2)cc1	90*	-11	9	1	4	-2
CCOC(=O)CNC(=O)c1sc(NC(=O)c2cccc(F)c2)nc1C	54*	14	7	1	-1	0
